# Test results taken from PMC5540273 (PLoS ONE, 2017).
# Tested on: CSNK2A2
# Details: concentration: 1 μM, replicates: in singlicate; n = 1
# 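Further: KINOMEscan kinase panel screen.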
row,SMILES,%Inh [%]
1,CCc1ccc(-c2ccc3c(c2)-c2nn(C)cc2S(=O)(=O)N3C)cc1,0
2,Nc1n[nH]c2ncc(-c3ccccc3)cc12 [SB-517081],11
3,Cc1nc(N(C)[C@H]2CN(C(=O)CC#N)CC[C@H]2C)c2cc[nH]c2n1,6
4,COc1ccc(-c2coc3ccc(-c4nnc(SCc5cccc(C#N)c5)o4)cc23)cc1,28
5,CCC(=O)c1c(-c2ccccc2)c2cc(Cl)ccc2c(=O)n1Cc1cc(S(C)(=O)=O)n(CCC(C)(C)O)n1,22
6,COc1cc2ncn(-c3cc(OCc4ccncc4)c(C(N)=O)s3)c2cc1OC [GSK336313],29
7,Nc1nccc2scc(-c3ccc4c(c3)CCN4C(=O)Cc3ccccc3)c12 [GSK2576924],13
8,COC(=O)c1c(-c2ccccc2)c2cc(Br)ccc2c(=O)n1Cc1ccc(S(C)(=O)=O)cc1,42
9,CCCC(=O)Nc1n[nH]c2ncc(-c3cccc4ccccc34)cc12 [SB-642057],0
10,O=C1NC(=O)C(c2ccccc2)=C1Nc1cccc(O)c1 [SB-390534],0
11,Cc1nn2c(=O)cc(N3CCOCC3)nc2n1Cc1cccc(Cl)c1Cl [GSK2342769],5
12,C[C@@H]1CC[C@H](C(=O)NC2CCCCC2)CN1c1cc(-c2ccc3c(N)n[nH]c3c2)nc(N)n1 [GSK2291363],0
13,Nc1ncnc2c1ncn2-c1cccc2ccccc12 [SKF-97184],0
14,COc1cc2ncn(-c3cc(OCc4ccncc4Br)c(C(N)=O)s3)c2cc1OC [GW854278],18
15,COc1cc2ncn(-c3cc(OCCCc4ccccc4)c(C(N)=O)s3)c2cc1OC [GSK205189],3
16,O=C(Nc1n[nH]c2nc(-c3ccccc3)c(Cl)cc12)C1CC1 [SB-734909],34
17,COc1ccc(-c2cc3c(C)nc(N)nc3n([C@H]3CC[C@H](OCCO)CC3)c2=O)cn1,11
18,CCC(=O)c1c(-c2ccccc2)c2cc(Cl)ccc2c(=O)n1Cc1ccc(C(=O)O)cc1,0
19,Cc1nnc(-c2ccc(C)c(-c3ccc(C(=O)O)cc3)c2)o1 [GW608005],8

row,SMILES,%Inh [%]
1,Cc1ccccc1COc1cc(-n2cnc3cc(Cl)ccc32)sc1C(N)=O [GW813349],54
2,Cc1ccc(Oc2ccc(Nc3ncnc4cc[nH]c34)cc2C)cn1,13
3,CCCNC(=O)Nc1ccc(Oc2ncnc3ccn(C)c23)cc1,33
4,COc1cc(Nc2nccc(N3CCC(NC(=O)C4COc5ccccc5O4)C3)n2)cc(OC)c1OC (stereo not shown) [GSK1379761],0
5,COc1cc2ncn(-c3cc(OCc4ccc(S(C)(=O)=O)cc4)c(C(N)=O)s3)c2cc1OC [GW869979],0
6,COc1cc(Nc2ccnc3ccc(C(F)(F)F)cc23)cc(OC)c1OC [GW577382],62
7,O=C(Nc1n[nH]c2cc(-c3ccccc3F)ccc12)C1CC1 [SB-733371],0
8,COC(=O)c1c(-c2ccccc2)c2cc(C)ccc2c(=O)n1Cc1ccccc1,0
9,FC(F)(F)c1ccc(-c2ncn(CCCN3CCOCC3)c2-c2ccncc2)cc1 [SB-217780],5
10,Cl.NS(=O)(=O)c1cccc(Nc2cc(-c3ccc(F)cc3)n[nH]2)c1 [GW824645],20
11,COc1cccc(C2=C(N(C)c3ccccc3)C(=O)NC2=O)c1 [SB-334865],3
12,Cn1c(=O)c(F)c(Nc2ccc(I)cc2F)c2c(=O)n(OC[C@H](O)CO)cnc21,0
13,Fc1cccc(CSc2nnc(-c3ccc4c(c3)CCO4)o2)c1,33
14,Nc1ncnc2c1ncn2-c1cccc(F)c1 [SKF-97560],0
15,COc1cc(OC)cc(-c2cc3cnc(N)nc3nc2NC(=O)NC(C)(C)C)c1,0
16,CCc1nc(-c2cccc(C)c2)c(-c2ccncc2)s1,0
17,COc1ccc(Nc2nccc(N3CCC(NS(=O)(=O)c4ccc(NC(C)=O)cc4)C3)n2)cc1 (stereo not shown) [GSK1379729],18
18,COc1ccc(-n2cnc3c(N)ncnc32)cc1 [SKF-97236],3
